Data on 26 molecules can be found in PubChem BioAssay (EPA / NIEHS).

In general, AC50 refers to the concentration giving half of the maximal activity seen.

Several values for one entry are separate records, joined by “and”; a condition that tells them apart may be missing. Equal entries are not always repeated. Activity calls are given as the source filed them. The calls were made as follows: active = hit-call score of the fitted dose curve at least 0.9, where 1 is the maximum; inactive = score below 0.9.

Read-out in this assay: solute carrier (SLC22A1), SLC22A1 (gene 6580)
In words: LTEA_HepaRG_SLC22A1: Life Technologies and Expression Analysis (LTEA) Assay for solute carrier (SLC22A1) using HepaRG (AID 2283524).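 As to AC50: differentiated human HepaRG liver cells in serum-free induction medium.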 The following applies: mRNA level, 48 h; actives raise or lower the signal. In outline:
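Human HepaRG cells were plated 48 h, switched to serum-free induction medium, then exposed in duplicate for 48 h to 8-point half-log series from 100 uM in 0.5% DMSO. SLC22A1 mRNA measured by qRT-PCR, normalized to ACTB/GAPDH/POLR2A, fitted bidirectionally versus DMSO.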
Consider `CSC(=O)c1cccc2nnsc12`, for which the molecule was called inactive.

For `c1ccc(Nc2ccccc2)cc1`, the result was inactive.

Regarding `CCOC(=O)NCCOc1ccc(Oc2ccccc2)cc1`, the AC50 was 84.9 µM (active).

For `CC(C)(c1ccc(O)cc1)c1ccc(O)cc1`, the molecule was classed as inactive.

Consider `Oc1ccc(C(c2ccc(O)cc2)C(Cl)(Cl)Cl)cc1`, for which the AC50 is 92.3 µM (active).

For `CCOC(=O)c1ccc(O)cc1`, the result was inactive.

On to `CCCCCOC(=O)COc1cc(N2C(=O)C3=C(CCCC3)C2=O)c(F)cc1Cl`, for which the result was inactive.

Regarding `C[C@]12CC[C@@H]3c4ccc(O)cc4C[C@@H](CCCCCCCCCS(=O)CCCC(F)(F)C(F)(F)F)[C@H]3[C@@H]1CC[C@@H]2O` (stereo partly specified), the AC50 was 14.5 µM (active).

Take `CCCCCCC(C)OC(=O)COc1nc(F)c(Cl)c(N)c1Cl` (stereo unspecified): the result was inactive.

For the molecule `N[C@@H](Cc1cc(I)c(Oc2ccc(O)c(I)c2)c(I)c1)C(=O)O`, the AC50 is 65.7 µM (active).

As to `CCNc1nc(N)nc(Cl)n1`, the molecule was called inactive.

On to `COCCO`, for which the result was inactive.

For `CCN(Cc1c(F)cccc1Cl)c1c([N+](=O)[O-])cc(C(F)(F)F)cc1[N+](=O)[O-]`, the AC50 was 29.6 µM (active).

For the molecule `CN(C)C(=O)Nc1ccc(Cl)c(Cl)c1`, the AC50 is 51.5 µM (active).

In the case of `CCCCOCCOCCOCc1cc2c(cc1CCC)OCO2`, the result was inactive.

Turning to `CCOC(=O)C(C)Oc1ccc(Oc2cnc3cc(Cl)ccc3n2)cc1` (stereo unspecified), the AC50 was 17.2 µM (active).

As for `CCSC(=O)N(CC(C)C)CC(C)C`, the call was inactive.

`COC(=O)CSc1cc(N=c2sc(=O)n3n2CCCC3)c(F)cc1Cl`: the result was inactive.

Turning to `c1ccc2[nH]c(-c3cscn3)nc2c1`, the result was inactive.

In the case of `CCCCC(CC)COC(=O)c1ccccc1C(=O)O` (stereo unspecified), the outcome was inactive.

`CCOC(=O)C(C)Oc1ccc(Oc2nc3ccc(Cl)cc3o2)cc1` (stereo unspecified): the AC50 was 9.92 µM (active).

As to `O=C(c1ccccc1)C1CCCCC1`, the molecule was called inactive.

As to `COc1c(Cl)ccc(Cl)c1C(=O)O`, the molecule was called inactive.

With `CC(=O)[C@H]1CC[C@H]2[C@@H]3CCC4=CC(=O)CC[C@]4(C)[C@H]3CC[C@]12C`, the AC50 is 38.2 µM (active).

With `CC1(C)C(C=C(Cl)Cl)C1C(=O)OCc1cccc(Oc2ccccc2)c1` (stereo unspecified), the call was inactive.

Turning to `S=C(S)NCCNC(=S)S.[Mn+2].[S-]C([S-])=NCCN=C([S-])[S-].[Zn+2]`, the AC50 is 985 nM (active) and 1.14 µM (active) and 908 nM (active).
